One experiment has as its target Albumin (Bos taurus) (UniProt P02769). The experiment is described as follows: compounds binding labelled BSA control protein – biochemical, small-molecule microarray, Alexa647 label, 635/667 nm fluorescence, artefact control for SMM control protein annotation, profiling panel (AID 1118).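 Note: score merges 667 nm emission intensity and signal-to-noise per printed compound spot.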 The settings on record: BSA-A647 binding, fluorescence 635 nm, higher = more signal.

Experiment [1] is described as follows: probe aXIP binding to arrayed compounds – biochemical, NeuroSMM set, 635/667 nm fluorescence, primary screen (AID 1119).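 Note: probe is the protein aXip251-270 applied at 1 µg/mL to compound-printed slides; binding of probe to printed compounds measured as 667 nm fluorescence plus signal to noise.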 The settings on record: small-molecule microarray, higher = more signal, called active from +8 up or from −8 down.
Experiment [2] can be described thus: probe aNOTCH3 binding on compound microarray – biochemical, small-molecule microarray, 635/667 nm fluorescence, primary screen (AID 1120).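 Note: probe is a biotin-tagged antibody raised against NOTCH3 rather than NOTCH3 protein; score merges spot fluorescence near 667 nm with spot signal to noise.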 The settings on record: higher = more signal.
A short description of experiment [3]: probe aNOTCH2 binding on compound microarray – biochemical, small-molecule microarray, 635/667 nm fluorescence, primary screen (AID 1121).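 Note: score merges feature fluorescence read at 667 nm with its signal to noise.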 The settings on record: higher = more signal.
Experiment [4] has as its target Carbonic anhydrase 2 (Homo sapiens) (UniProt P00918). Nature of the experiment: compounds binding carbonic anhydrase 2 – biochemical, small-molecule microarray, Alexa647-labelled CAII, profiling panel (AID 1122). The settings on record: CAII-A647 binding fluorescence, higher = more signal.
Experiment [5] is described as follows: COS7 lysate on small-molecule microarray, probe aHis, 635 nm (AID 1123).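 Note: z-score combines 667nm fluorescence intensity with signal-to-noise per printed compound spot.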 The settings on record: COS7 cell lysate, fluorescence, higher = more signal.
Experiment [6] can be described thus: probe aLAP1 signal on lysate-treated microarray – cell lysate, small-molecule microarray, COS7 lysate, primary screen (AID 1124).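 Note: lysate comes from COS7 cells expressing LAP1 and is applied at 0.3 µg/mL; score merges spot fluorescence near 667 nm with signal-to-noise over triplicate slides.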 The settings on record: probe aLAP1, fluorescence, higher = more signal.
The test system of a further experiment is Sam68 (KHDRBS1). The experiment is described as follows: compounds binding KHDRBS1 protein – biochemical, small-molecule microarray, 635 nm fluorescence, primary screen (AID 1125).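 Note: score merges 667 nm channel intensity with signal to noise over triplicate slides.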 The settings on record: higher = more signal.
Experiment [7] relates to Chordin-like protein 2 (CHRDL2). Nature of the experiment: compounds binding chordin-like 2 – biochemical, small-molecule microarray, 635 nm fluorescence, primary screen (AID 1126).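 Note: printed compound slides probed with Chrdl2 protein at 4 µg/mL for 1 h at 4 C; score merges 667 nm emission intensity with signal to noise over three replicate slides.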 The settings on record: fluorescence 635 nm, higher = more signal.
Experiment [8] addresses Concanavalin-A (Canavalia ensiformis) (UniProt P02866). Nature of the experiment: compounds binding concanavalin A lectin – biochemical, small-molecule microarray, Alexa647 label, 635 nm, artefact control for SMM control protein annotation, primary screen (AID 1127).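 Note: z combines 667 nm emission intensity with signal-to-noise across three replicate slides.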 The settings on record: ConA-A647 binding fluorescence, higher = more signal.

Active and inactive are the calls of the source.

Albumin (Bos taurus), sequence (P02769 whole entry, looked up): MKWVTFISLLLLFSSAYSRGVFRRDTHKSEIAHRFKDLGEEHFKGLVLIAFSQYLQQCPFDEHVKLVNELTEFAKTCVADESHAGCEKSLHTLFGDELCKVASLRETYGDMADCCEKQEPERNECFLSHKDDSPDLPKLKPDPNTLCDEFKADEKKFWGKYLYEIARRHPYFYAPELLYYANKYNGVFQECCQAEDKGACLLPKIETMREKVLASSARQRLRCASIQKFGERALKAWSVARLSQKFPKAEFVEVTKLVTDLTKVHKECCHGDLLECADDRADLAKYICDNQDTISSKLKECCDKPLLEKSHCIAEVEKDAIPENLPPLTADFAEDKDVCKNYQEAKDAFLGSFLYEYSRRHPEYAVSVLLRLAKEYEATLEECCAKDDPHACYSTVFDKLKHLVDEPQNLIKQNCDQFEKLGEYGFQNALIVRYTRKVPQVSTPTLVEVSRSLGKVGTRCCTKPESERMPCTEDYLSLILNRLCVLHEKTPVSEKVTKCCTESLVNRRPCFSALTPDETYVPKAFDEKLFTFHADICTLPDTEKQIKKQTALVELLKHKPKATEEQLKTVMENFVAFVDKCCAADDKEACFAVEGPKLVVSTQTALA
Concanavalin-A (Canavalia ensiformis), sequence (P02866 whole entry, looked up): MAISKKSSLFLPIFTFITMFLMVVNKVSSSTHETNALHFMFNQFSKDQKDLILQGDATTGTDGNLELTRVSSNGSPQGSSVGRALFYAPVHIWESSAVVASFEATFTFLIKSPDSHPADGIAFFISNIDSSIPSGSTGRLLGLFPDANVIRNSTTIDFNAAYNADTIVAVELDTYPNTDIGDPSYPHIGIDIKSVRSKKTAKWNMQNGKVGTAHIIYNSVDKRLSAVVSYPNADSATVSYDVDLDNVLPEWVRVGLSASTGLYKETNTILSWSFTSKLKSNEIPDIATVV

As to `CC(C)N1CC=CC23O[C@@H]4C=CCCOC(=O)C4[C@H]2C(=O)N(CCCCCO)[C@@H]3C1=O` (stereo not given in full), the composite z-score with Albumin (Bos taurus) is 0.62; in experiment [2] it was -0.214; in experiment [3], -0.153; in experiment [4], 0.853; in experiment [5] it was 0.19; in experiment [6], 0.543. The composite z-score is -0.411 in the experiment with Sam68 (KHDRBS1), -0.654 in experiment [7] and 0.878 in experiment [8]. Also, the composite Z-score in experiment [1] was 0.23 (inactive).
`Cc1ccc(S[C@]2(C(=O)NCCN3CCOCC3)CC(=O)N(C3CCCCC3)[C@@H]2c2ccc(CO)cc2I)cc1`: the composite z-score in the experiment with Albumin (Bos taurus) was 0.81; in [2], -0.101; in experiment [3], -0.155; in [4], 0.405; in experiment [5], 2.89; in experiment [6], -0.006. Besides, the composite z-score in the experiment on Sam68 (KHDRBS1) stood at 1.27; in experiment [7] it was 0.138; in experiment [8], 1.11. Also, the composite Z-score in experiment [1] is 0.918 (inactive).
On to `CC(C)C(=C=CC[C@@H](O)c1ccc(OCCO)cc1)CCO`, for which the composite z-score with Albumin (Bos taurus) was 0.261; in experiment [2], -0.0259; in [3], -0.14; in experiment [4], 0.601; in [5] it was 0.583; in experiment [6], -0.178. Also, the composite z-score in the experiment on Sam68 (KHDRBS1) came out at 0.275; in [7], 0.184; in experiment [8] it was 0.224. For the same compound, the composite Z-score in experiment [1] is -0.488 (inactive).
For `Cc1c(-c2ccc(-c3ccc(Cl)c(Cl)c3)o2)nc(-c2ccccc2)c2c1CO[Si]2(C(C)C)C(C)C`, the composite z-score is 0.734 with Albumin (Bos taurus); -0.122 in experiment [2]; -0.148 in experiment [3]; 0.181 in experiment [4]; 0.356 in experiment [5]; -0.213 in experiment [6]. The figures for the composite z-score (in the experiment with Sam68 (KHDRBS1); in [7]; in [8]) were 0.295, -0.18 and 0.248, respectively. For the same compound, the composite Z-score in experiment [1] is -0.0877 (inactive).
For `COc1ccc(CCNC(=O)[C@@]2(C)c3ccccc3C(=O)N(Cc3cc(C(F)(F)F)cc(C(F)(F)F)c3)[C@H]2c2ccc(CO)cc2)cc1`, the composite z-score in the experiment with Albumin (Bos taurus) was 0.0386; in experiment [2], -0.179; in [3] it was -0.161; in [4] it was 0.643; in experiment [5], 2.41; in experiment [6], 0.558. The composite z-score worked out at 1.13 with Sam68 (KHDRBS1), 0.394 in [7] and 0.308 in experiment [8]. Besides, the composite Z-score in experiment [1] is 0.793 (inactive).
For the compound `C[N+](C)(C)CCCCCCNC(=O)[C@@H]1C[C@@H]2C(=O)N[C@@H](Cc3ccccc3)C(=O)N2[C@@H]1c1ccc(O)cc1`, the composite z-score was 0.454 in the experiment with Albumin (Bos taurus); 0.325 in [2]; -0.126 in experiment [3]; 0.524 in experiment [4]; 0.955 in [5]; 0.385 in experiment [6]. The composite z-score in the experiment on Sam68 (KHDRBS1) stood at 1.29; in [7], 1.39; in experiment [8], 1.12. In addition, the composite Z-score in experiment [1] was 0.609 (inactive).
With `COCCOC(=O)N1C(=O)[C@@]2(c3cc(C#CC4(O)CCCCCC4)ccc31)[C@H](C(=O)N1CCc3cc(OC)c(OC)cc3C1)[C@H]1C(=O)O[C@H](c3ccccc3)[C@H](c3ccccc3)N1[C@@H]2c1ccc(O)cc1`, the composite z-score in the experiment with Albumin (Bos taurus) came out at 0.609; in experiment [2], 0.163; in experiment [3], 0.0012; in [4] it was 0.638; in [5], 1.58; in experiment [6] it was 0.773. Moreover, the values for the composite z-score (in the experiment on Sam68 (KHDRBS1); in experiment [7]; in experiment [8]) were 1.29, 0.34 and 1.16, respectively. Besides, in experiment [1], the composite Z-score is 0.413 (inactive).
`COCCOC(=O)N1C(=O)[C@@]2(c3cc(C#CC4=CCCCC4)ccc31)[C@H](C(=O)N1CCc3cc(OC)c(OC)cc3C1)[C@H]1C(=O)O[C@H](c3ccccc3)[C@H](c3ccccc3)N1[C@@H]2c1ccc(O)cc1`: the composite z-score in the experiment with Albumin (Bos taurus) came out at 0.482; in experiment [2], 0.285; in experiment [3] it was 0.307; in experiment [4], 0.267; in [5], 1.32; in experiment [6], 0.858. The figures for the composite z-score (in the experiment with Sam68 (KHDRBS1); in experiment [7]; in experiment [8]) were 1.1, 0.463 and 1.19, respectively. The composite Z-score in [1] was 0.334 (inactive).
Take `C=CCC(OC(C)=O)[C@@H]1[C@@H](N(Cc2cccc3ccccc23)C(=O)c2ccc(-c3ccccc3)cc2)c2cc(OCCCO)ccc2N1C(=O)c1ccc2ccccc2n1` (stereo not given in full): the composite z-score in the experiment with Albumin (Bos taurus) was 0.192; in [2], 0.119; in [3] it was -0.0639; in [4], 0.0528; in experiment [5], 0.181; in experiment [6], 0.649. For the same compound, the composite z-score with Sam68 (KHDRBS1) is 0.464; in experiment [7], 0.41; in experiment [8] it was -0.288. In addition, in experiment [1], the composite Z-score is -0.0401 (inactive).
As to `C=C(/C(=C/C[C@H](OC(=O)c1ccncc1)c1ccccc1OCCO)c1cc(C(=O)OC)ccc1OC)C(C)C`, the composite z-score with Albumin (Bos taurus) was 0.407; in [2], -0.0288; in experiment [3] it was -0.102; in [4] it was 0.453; in [5], 0.537; in experiment [6], -0.0576. Further, the composite z-score was determined as 1.06 with Sam68 (KHDRBS1), 0.33 in [7] and 0.737 in [8]. Further, the composite Z-score in experiment [1] is -0.104 (inactive).
As to `CCOC(=O)C1=C(C(=O)OCC)N(S(=O)(=O)CC[Si](C)(C)C)[C@H](c2ccccc2)CC1`, the composite z-score with Albumin (Bos taurus) was 0.565; in [2], 0.112; in [3], -0.075; in [4] it was 0.443; in [5], 0.727; in experiment [6], -0.102. The composite z-score in the experiment on Sam68 (KHDRBS1) was 1.3; in experiment [7], -0.0267; in [8], 1.14. The composite Z-score in [1] is -0.463 (inactive).
On to `CCOC(=O)C[C@H]1[C@H](OC(=O)c2ccc(-c3ccccc3)cc2)[C@@H](NC(=O)c2ccc3ccccc3c2)c2cc(OCCCO)ccc2N1C(=O)c1ccccc1`, for which the composite z-score in the experiment with Albumin (Bos taurus) was 0.571; in [2] it was 0.0351; in experiment [3], -0.132; in experiment [4], 0.119; in experiment [5], 0.916; in [6] it was 0.14. Also, the composite z-score in the experiment on Sam68 (KHDRBS1) is 1.16; in [7], -0.126; in experiment [8] it was 0.353. The composite Z-score in [1] is 1.03 (inactive).
On to `COCCOC(=O)N1C(=O)[C@@]2(c3cc(C#CCCO)ccc31)[C@H](C(=O)N1CCN(c3ncccn3)CC1)[C@H]1C(=O)O[C@H](c3ccccc3)[C@H](c3ccccc3)N1[C@@H]2c1ccc(O)cc1`, for which the composite z-score with Albumin (Bos taurus) was 0.506; in experiment [2], -0.236; in experiment [3], -0.245; in experiment [4], 0.244; in experiment [5], 1.4; in experiment [6], 0.298. The composite z-score with Sam68 (KHDRBS1) stood at 1.29; in [7] it was 0.182; in experiment [8] it was 0.983. Besides, in experiment [1], the composite Z-score is 0.168 (inactive).
On to `CN1C(=O)C2C(C1=O)C1C=C(c3ccc(CO)cc3)C2C(c2cccs2)N1C` (stereo not given), for which the composite z-score with Albumin (Bos taurus) was 0.935; in experiment [2], -0.0044; in experiment [3], -0.146; in experiment [4] it was 0.76; in [5], 0.784; in [6] it was 1.08. In addition, the composite z-score in the experiment on Sam68 (KHDRBS1) was 0.47; in experiment [7], -0.125; in [8] it was 1.18. Besides, the composite Z-score in experiment [1] was 0.891 (inactive).
As for `CCCC[C@@H](O)C1=C(COC)Cn2c(=O)n(-c3ccccc3)c(=O)n2[C@H]1CO`, the composite z-score with Albumin (Bos taurus) was -0.0338; in experiment [2], -0.0967; in experiment [3] it was -0.166; in experiment [4] it was -0.469; in experiment [5], -0.162; in [6], 0.0924. The composite z-score in the experiment on Sam68 (KHDRBS1) is -0.532; in [7] it was -0.0073; in experiment [8] it was -0.698. In addition, the composite Z-score in [1] is 0.0894 (inactive).
As to `COCCOC(=O)N1C(=O)[C@@]2(c3cc(C#CCNC(N)=O)ccc31)[C@H](C(=O)NC[C@H](O)c1ccccc1)[C@H]1C(=O)O[C@H](c3ccccc3)[C@H](c3ccccc3)N1[C@@H]2c1ccc(OCCO)cc1`, the composite z-score is 0.472 with Albumin (Bos taurus); 0.0018 in experiment [2]; -0.2 in experiment [3]; 0.355 in experiment [4]; 0.245 in [5]; 0.666 in [6]. The composite z-score worked out at 1.26 in the experiment with Sam68 (KHDRBS1), 0.285 in experiment [7] and 1.02 in experiment [8]. For the same compound, the composite Z-score in experiment [1] was -0.102 (inactive).
Regarding `O=C1C2C=CC(C(O)c3cccs3)N(Nc3ccccc3)C2C(=O)N1c1ccccc1` (stereo not given), the composite z-score is 0.21 in the experiment with Albumin (Bos taurus); 0.0864 in [2]; -0.0731 in experiment [3]; 0.787 in [4]; -0.0142 in [5]; -0.646 in experiment [6]. For the same compound, the composite z-score is -0.0232 in the experiment with Sam68 (KHDRBS1), 0.568 in experiment [7] and 0.0148 in experiment [8]. For the same compound, the composite Z-score in [1] was 0.353 (inactive).

The record behind these values is PubChem BioAssay.
